About 83,000 compounds went through this panel and 20% of them were active in at least one assay; those are over-represented in the sample as a whole.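 Step 1: grow cells in 96-well plates. Step 2: add test compound at a single concentration. Step 3: incubate 48 h. Step 4: record percent growth.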 Active and inactive are the calls of the source.
System: CCRF-CEM leukemia
Assay: NCI-60 one-dose screen, 48 h (100 = growth as untreated, 0 = no growth, -100 = all killed)
Settings: 10 µM unless noted
Protocol: Growth inhibition of the CCRF-CEM human tumor cell line is measured as a screen for anti-cancer activity. Cells are grown in 96 well plates and exposed to the test compound for 48 hours. Compounds are tested at a single concentration, which is 10^-5 M for most compounds. The reported endpoint is percent growth (GI% or GIPRCNT), where numbers from 0 - 100% represent growth inhibition, and numbers from -100% - 0 represent cell death. For example, a value of 40 represents 60% growth inhibition. A value of 0 means no net growth occurred over the course of the experiment. A value of -40 indicates 40% of cells at the beginning of the experiment died by the end of the experiment. A value of -100 means all cells are dead at the end of the experiment.
NCI-60 Human Tumor Cell Lines Screen was performed using the standard one-dose NCI protocol, which is described in more detail at https://dtp.cancer.gov/discovery_development/nci-60/default.htm.
Compounds with GIPRCNT values below 10 were considered active. Activity score was based on GIPRCNT using the following formula: […]
Score is 0 for GIPRCNT values of 100 or above, 50 for GIPRCNT values of 0, and 100 for GIPRCNT values of -100.

| Compound | growth |
| --- | --- |
| C=C(C)[C@@H]1CC[C@]2(C=O)CC[C@]3(C)[C@H](CC[C@@H]4[C@@]5(C)C/C(=C/c6cccnc6)C(=O)C(C)(C)[C@@H]5CC[C@]43C)[C@@H]12 | 27.7% (inactive) |
| CCCCC[C@H]1CC=C2C(=O)C=C[C@@H]2CC=CCCCC(=O)O[C@@H](CCCCC)CC=C2C(=O)C=C[C@@H]2CC=CCCCC(=O)O[C@@H](CCCCC)CC=C2C(=O)C=C[C@@H]2CC=CCCCC(=O)O1 | 7.92% [8.75 µM] (active) |
| Cc1cc(N2CCN(C)CC2)nc(N(CCNc2ccnc3cc(Cl)ccc23)Cc2ccco2)n1 | 14.1% (inactive) |
| Cc1cccc(C)c1NC(=O)CSC(=S)N1CCCCC1 | 101% (inactive) |
| C#Cc1cc2c(N)c(C(=O)c3cc(OC)c(OC)c(OC)c3)[nH]c2cc1OC | 16% (inactive) |
| Cn1cc(-c2csc(-c3cn(C(=O)OC(C)(C)C)c4ccccc34)n2)c2cccnc21 | 56.8% (inactive) |
| Cc1csc(-c2ccc3c(c2)COC3(CCCN(C)C)c2ccc(F)cc2)c1 (stereo not given) | 11.3% (inactive) |
| Cn1c2c(Cl)c(Cl)ccc2c2c(C#N)c[nH]c(=O)c21 | 39.2% (inactive) |
| Brc1ccc2c(c1)c(-c1nc(-c3c[nH]c4ncccc34)cs1)cn2CCCN1CCCCC1 | -35.5% (active) |
| Cc1cc(N=O)cc(C(C)(C)C)c1O | 82.5% (inactive) |
| Cc1cc(Cl)nc(N(CCCNc2ccnc3cc(Cl)ccc23)Cc2ccco2)n1 | 20.6% (inactive) |
| COC(=O)C(Cc1ccccc1)n1cc(COc2nc(Cl)nc(Nc3ccc(Cl)cc3)n2)nn1 (stereo not given) | 96.5% (inactive) |
| Cc1ccc(C)c2c1CCC2C(C)C (stereo not given) | 93.5% (inactive) |
| O=C1c2cc3c(cc2-c2c1c1ccc(F)cc1c(=O)n2CCCN1CCOCC1)OCO3 | 19.6% (inactive) |
| C=C(C)[C@@H]1CC[C@]2(C(=O)O)CC[C@]3(C)[C@H](CC[C@@H]4[C@@]5(C)C/C(=C/c6ccc(OC)cc6)C(=O)C(C)(C)[C@@H]5CC[C@]43C)[C@@H]12 | 24% (inactive) |
| CC1(C)C(=O)/C(=C\c2cccnc2)C[C@]2(C)[C@H]3CC[C@@H]4[C@@H](C(=O)/C=C/c5ccncc5)CC[C@@]4(C)[C@]3(C)CC[C@@H]12 | 8.73% (active) |
| C/C(=N\Nc1cc(C)c2ccccc2n1)c1ccccn1 | -20.2% (active) |
| CCC(=O)c1c(C)[nH]c(C)c1C | 98.5% (inactive) |
| Cn1cc(-c2nc(-c3c[nH]c4ncccc34)cs2)c2cc(Br)ccc21 | 58.9% (inactive) |
| C=C1C(=O)O[C@H]2[C@H]1CC/C(COC(=O)N[C@H](Cc1c[nH]c3ccccc13)C(=O)OC)=C\CC[C@@]1(C)O[C@@H]21 | 2.23% (active) |

| Compound | growth |
| --- | --- |
| O=[N+]([O-])c1ccc(N/N=C(\C(=N/Nc2ccc([N+](=O)[O-])cc2[N+](=O)[O-])c2ccccc2)c2ccccc2)c([N+](=O)[O-])c1 | 58.4% (inactive) |
| CC(C)(C)c1nc(-c2ccc(O)c(O)c2)cs1 | 26.4% (inactive) |
| CC[C@H](CC[C@@H](C)[C@H]1CC[C@H]2[C@@H]3/C(=C/c4cccnc4)C(=O)C4=CC(=O)CC[C@]4(C)[C@H]3CC[C@]12C)C(C)C | 43.4% (inactive) |
| COc1ccc(O)c(-c2cc(-c3ccc(Cl)cc3)c(C#N)c(=O)[nH]2)c1 | 37.2% (inactive) |
| Cc1ccc(Cc2cnc(NC(=O)/C=C/c3cccc(C)c3)s2)cc1 | 9.04% (active) |
| COC(=O)CCCCCn1c2ccccc2c2c3c(c4c5ccccc5[nH]c4c21)C(=O)N(O)C3=O | 11.4% (inactive) |
| CN1CCN(CCOc2ccc(-c3cnc4c(-c5cccc(F)c5)cnn4c3)cc2)CC1 | 20.9% (inactive) |
| Cn1cc(-c2csc(-c3cn(CCN)c4ccccc34)n2)c2cccnc21 | 8.25% (active) |
| COc1ccc(NC(=S)N/N=C/c2ccccc2SSCCC(=O)OC[C@H]2O[C@H](O)[C@H](O)[C@@H](O)[C@@H]2O)cc1 | 92.4% (inactive) |
| Cc1nn(-c2ccc(Br)cc2)c2nc3[nH]c(=O)[nH]c(=O)c3nc12 | 118% (inactive) |
| COC(=O)[C@@H]1[C@H]2C[C@H]3c4[nH]c5cc(OC)ccc5c4CCN3C[C@@H]2C[C@H](OC(=O)/C=C/c2ccnc(OC)c2)[C@H]1OC | 93.7% (inactive) |
| COc1cc(-c2cc3cc(O)ccc3oc2=O)cc(OC)c1OC | 94.5% (inactive) |
| Oc1ccc(CCC2CCCC(CCc3ccc(OCCF)cc3)N2)cc1 (stereo not given) | 88.3% (inactive) |
| c1ccc(CN2C(c3ccccc3)=Nc3ccccc3C2c2c[nH]c3ccccc23)cc1 (stereo not given) | 32.4% (inactive) |
| CN1CCN(CCOc2ccc(-c3cnc4c(-c5ccccc5F)cnn4c3)cc2)CC1 | 5.37% (active) |
| Clc1ccc2c(NCCNc3nc(-c4ccccc4)cc(-c4ccccc4)n3)ccnc2c1 | -9.52% (active) |
| OCC1OC(n2cnc3c(Cl)ncnc32)CC1O (stereo not given) | 98.2% (inactive) |
| c1cnc2[nH]cc(-c3csc(-c4cn(CCCN5CCCCC5)c5ccccc45)n3)c2c1 | 6.17% (active) |
| Cn1cc(-c2csc(-c3cn(C(=O)OC(C)(C)C)c4ccc(Br)cc34)n2)c2cccnc21 | 71% (inactive) |
| S=c1[nH]nc2ccccn12 | 101% (inactive) |

Reference: PubChem BioAssay (NCI)
